Screens as filed in PubChem.
Compounds with a hit are over-represented: about 9.9% of the library has one in this group of screens.
JMJD2E inh: qHTS Assay for Inhibitors of Human Jumonji Domain Containing 2E (JMJD2E); Lysine-specific demethylase 4E (Homo sapiens), B2RXH2; JMJD2E catalytic domain, FDH-coupled NADH fluorescence (FDH is formaldehyde dehydrogenase); Potency, µM (highest dose often 57.1 µM), without a hit: top-dose activity change, negative = inhibition, usual class: inhibitors; 1.6% of 230,000 active; AID 2147, 2009;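 further: 0% = wells with enzyme and -100% = buffer wells without enzyme; nearly all actives have a fitted effect of over 50% in size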
Target sequence (B2RXH2 1-337 limits assumed): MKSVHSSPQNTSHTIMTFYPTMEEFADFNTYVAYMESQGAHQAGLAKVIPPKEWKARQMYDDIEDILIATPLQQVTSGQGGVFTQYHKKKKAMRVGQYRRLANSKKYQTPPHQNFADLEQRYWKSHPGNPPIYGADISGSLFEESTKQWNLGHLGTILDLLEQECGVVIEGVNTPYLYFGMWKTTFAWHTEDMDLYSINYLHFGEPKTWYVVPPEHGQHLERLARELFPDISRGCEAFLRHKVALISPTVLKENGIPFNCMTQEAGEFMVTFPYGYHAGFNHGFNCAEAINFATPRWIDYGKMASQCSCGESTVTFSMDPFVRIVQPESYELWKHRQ
HPGD inh: qHTS Assay for Inhibitors of HPGD (15-Hydroxyprostaglandin Dehydrogenase); AID 894, 2007; Potency, µM, for the others: top-dose activity change, negative = inhibition, actives largely listed as inhibitors; purified HPGD, NADH fluorescence kinetic, PGE2 substrate; 15-hydroxyprostaglandin dehydrogenase [NAD(+)] (Homo sapiens), P15428; 4.3% of 150,000 active
Target sequence (P15428 whole entry, looked up): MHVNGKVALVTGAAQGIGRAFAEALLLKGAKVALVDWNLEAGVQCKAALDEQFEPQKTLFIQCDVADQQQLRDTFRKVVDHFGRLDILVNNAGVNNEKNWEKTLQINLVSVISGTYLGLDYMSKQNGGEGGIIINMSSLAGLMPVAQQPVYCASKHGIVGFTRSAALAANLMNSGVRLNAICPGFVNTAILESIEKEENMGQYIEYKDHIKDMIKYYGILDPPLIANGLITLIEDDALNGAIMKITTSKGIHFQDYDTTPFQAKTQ
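NADH formation kinetics: reaction with 30 uM PGE2 and 1 mM NAD+ (final), 20 nM enzyme, Tris-HCl pH 8 with Tween 20, after 15 min compound preincubation at room temperature. Fluorescence change, last versus first of five reads.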
Tau fibril ThT: qHTS for Inhibitors of Tau Fibril Formation, Thioflavin T Binding; recombinant tau K18 P301L, heparin-induced fibrillization, ThT fluorescence; AID 1460, 2008; 2.1% of 270,000 active; Potency, µM (doses to about 57.4 µM), without a hit: top-dose activity, negative = inhibition, most hits filed as inhibitors; Microtubule-associated protein tau (Homo sapiens), P10636; active means well fitted curve in the direction sought with a large enough effect; inconclusive means small, poorly fitted or top-dose-only effect, or another doubt; inactive means no such curve, though single readings can be large; an effect the other way counts as inactive or inconclusive; further: nearly all actives have a fitted effect of over 55% in size
Target sequence (P10636 561-689 P618L limits assumed): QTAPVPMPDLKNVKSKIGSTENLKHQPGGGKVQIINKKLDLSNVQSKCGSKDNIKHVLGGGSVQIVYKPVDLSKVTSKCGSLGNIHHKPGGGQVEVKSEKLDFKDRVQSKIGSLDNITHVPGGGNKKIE
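K18 P301L tau (15 uM + 0.24 uM Alexa 594-tagged), heparin 20 uM, NaOAc pH 7, 6 h 37 C; ThT 30 uM, 1 h RT, ex 450/em 510 nm.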
Tau fibril FP: qHTS for Inhibitors of Tau Fibril Formation, Fluorescence Polarization. K18 P301L tau heparin fibrillization, Alexa594 FP, 6 h. Potency, µM (titrated, usually from 57.7 µM), for inactives: at the highest dose activity, negative = inhibition, actives largely listed as inhibitors. 0.39% of 280,000 active; active means well fitted curve in the direction sought with a large enough effect; inconclusive means small, poorly fitted or top-dose-only effect, or another doubt; inactive means no such curve, though single readings can be large; an effect the other way counts as inactive or inconclusive; further: nearly all actives have a fitted effect of over 55% in size
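Human K18 P301L fragment (15 uM unlabeled plus 0.24 uM Alexa 594-labeled) in 100 mM sodium acetate pH 7 with compound, aggregation induced by 20 uM heparin for 6 hr at 37 C. ThT (30 uM) added for 1 hr, then Alexa 594 FP read.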
Tau fluor cs: Counterscreen qHTS for Inhibitors of Tau Fibril Formation, Fluorescence Polarization; tau K18 P301L (four-repeat tau fragment) Alexa594 fluorescence, heparin fibrillization; Potency, µM (doses to about 57.7 µM), for the others: at the highest dose activity change, negative = decrease; 0.93% of 280,000 active; AID 1463, 2008; active means well fitted curve in the direction sought with a large enough effect; inconclusive means small, poorly fitted or top-dose-only effect, or another doubt; inactive means no such curve, though single readings can be large; an effect the other way counts as inactive or inconclusive; further: nearly all actives have a fitted effect of over 55% in size
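Human K18 P301L tau (15 uM unlabeled plus 0.24 uM Alexa 594-labeled, final) in 100 mM sodium acetate pH 7 was mixed with compound and 20 uM heparin and incubated 6 hr at 37 C.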
ALDH1A1 inh: qHTS Assay for Inhibitors of Aldehyde Dehydrogenase 1 (ALDH1A1); 7.3% of 220,000 active; Purified ALDH1A1, NADH fluorescence, propionaldehyde substrate; Potency, µM (doses to about 75.3 µM), without a hit: at the highest dose activity, negative = inhibition, most hits filed as inhibitors;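 further: plate controls were no enzyme wells and a reference inhibitor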
Starred values were filed as active, the others as inactive; ! = not confirmed by another sample; [ ] = another dose, or the depositor's remark. Unless noted, the call rests on the fitted dose curve; in most records, active means well fitted inhibition curve with a large enough effect (not every such curve was filed as active); inconclusive means small, poorly fitted or top-dose-only effect, or another doubt; inactive means no such curve, though single readings can be large or run the other way. Unless noted, on the % scale 0 is the no-effect control and ±100 the full control effect; potency means the concentration at half of the fitted maximal effect.

What do the screens show for `Cn1nc(C(=O)NC2CCCc3ccccc32)ccc1=O` (stereo unspecified)?
JMJD2E inh: 2%; Tau fibril ThT: -7%; Tau fibril FP: -3%; Tau fluor cs: -4%; ALDH1A1 inh: 5%

How did CCc1ccc2[nH]c(=O)c(C(c3nnnn3CCOC)N3CCN(c4ccccc4)CC3)cc2c1 (stereo unspecified) do in these assays?
JMJD2E inh: inconclusive; HPGD inh: -5%; Tau fibril ThT: inconclusive; Tau fibril FP: -4%; Tau fluor cs: -15%; ALDH1A1 inh: 11µM*

What do the screens show for `O=C1C=CC2=C3c4cc(O)c(O)cc4CC3(O)COC2=C1O` (stereo unspecified)?
JMJD2E inh: 2µM*; HPGD inh: 25µM*; Tau fibril ThT: 3.2µM*; Tau fibril FP: 7.9µM*; Tau fluor cs: 4µM*[quencher]; ALDH1A1 inh: inconclusive

Results for CCOC(=O)NN1C(=O)c2ccccc2NC1c1ccccc1 (stereo unspecified) ?
JMJD2E inh: inconclusive; HPGD inh: inconclusive; Tau fibril ThT: -1%; Tau fibril FP: -15%; Tau fluor cs: -4%; ALDH1A1 inh: inconclusive

How did COC(=O)CN1C(=O)CSc2ccc(S(=O)(=O)Nc3ccc(C)c(Cl)c3)cc21 do in these assays?
Tau fibril ThT: -2%; Tau fibril FP: -11%; Tau fluor cs: inconclusive

How did O=C1CC(c2ccco2)CC(O)=C1C=NCCN1CCNCC1 (stereo unspecified) do in these assays?
JMJD2E inh: inconclusive; HPGD inh: -17%; Tau fibril ThT: inconclusive; Tau fibril FP: -3%; Tau fluor cs: -2%; ALDH1A1 inh: 13µM*

Results for Cc1ccc(OCC(=O)c2cc(C)n(CC(F)(F)F)c2C)c([N+](=O)[O-])n1 ?
JMJD2E inh: -6%; Tau fibril ThT: -10%; Tau fibril FP: -8%; Tau fluor cs: -4%; ALDH1A1 inh: 20µM*

How did c1ccc(-c2cnc(SCCN3CCOCC3)n2CC2CCCO2)cc1 (stereo unspecified) do in these assays?
JMJD2E inh: inconclusive; HPGD inh: -8%; Tau fibril ThT: -16%; Tau fibril FP: -5%; Tau fluor cs: -9%; ALDH1A1 inh: 10µM*

How did COc1cccc(-n2cn[nH]c2=S)c1 do in these assays?
JMJD2E inh: 2%; Tau fibril ThT: -9%; Tau fibril FP: -3%; Tau fluor cs: -9%; ALDH1A1 inh: inconclusive

How did Cc1ccccc1NC(=S)NCCc1ccccc1 do in these assays?
JMJD2E inh: -1%; HPGD inh: 25µM*; Tau fibril ThT: 7%; Tau fibril FP: 0%; Tau fluor cs: 2%; ALDH1A1 inh: inconclusive

How did Cc1cc2ccccc2nc1SCC(=O)Nc1nc(-c2ccccc2)cs1 do in these assays?
JMJD2E inh: 2%; HPGD inh: -9%; Tau fibril ThT: 4%; Tau fibril FP: 0%; Tau fluor cs: 1%; ALDH1A1 inh: 7.9µM*

What do the screens show for `Cc1ccc2[nH]c3c(c2c1)CN(C(=O)CN1CCN(c2ccccc2F)CC1)CC3`?
JMJD2E inh: 2%; HPGD inh: -14%; Tau fibril ThT: inconclusive; Tau fibril FP: 15%; Tau fluor cs: inconclusive; ALDH1A1 inh: 8.9µM*

Results for CC1CC(C)CN(C(=O)c2ccc3c(=O)n(Cc4ccc5c(c4)OCO5)c(=S)[nH]c3c2)C1 (stereo unspecified) ?
JMJD2E inh: 1%; HPGD inh: 16µM*; Tau fibril ThT: 1%; Tau fibril FP: inconclusive; Tau fluor cs: -16%; ALDH1A1 inh: 1.4µM*

How did CCN1CCN(Cc2nc3c(c(=O)[nH]c(=O)n3C)n2Cc2ccccc2Cl)CC1 do in these assays?
JMJD2E inh: 1%; HPGD inh: -3%; Tau fibril ThT: -3%; Tau fibril FP: -8%; Tau fluor cs: -2%; ALDH1A1 inh: -12%

What do the screens show for `COc1ccccc1NS(=O)(=O)c1cc(NC(=O)c2[nH]c(C)c(C(C)=O)c2C)ccc1N1CCOCC1`?
JMJD2E inh: -3%; Tau fibril ThT: -12%; Tau fibril FP: inconclusive; Tau fluor cs: 13µM*[quencher]

Results for Cc1ccc(C)c(N2CCN(C(=O)c3cc(S(=O)(=O)N4CCCCC4)cn3C)CC2)c1 ?
Tau fibril ThT: -14%; Tau fibril FP: -10%; Tau fluor cs: -9%

What do the screens show for `O=C(CSCc1ccco1)c1cccs1`?
JMJD2E inh: -12%; HPGD inh: 16µM*; Tau fibril ThT: inconclusive; Tau fibril FP: -1%; Tau fluor cs: -2%; ALDH1A1 inh: inconclusive

How did Cc1cc(NS(=O)(=O)c2ccc(Nc3nc(-c4ccc(O)cc4)cs3)cc2)no1 do in these assays?
JMJD2E inh: 6%; HPGD inh: 20µM*; Tau fibril ThT: -3%; Tau fibril FP: 9%; Tau fluor cs: 2%; ALDH1A1 inh: inconclusive

How did COC(=O)/C=C1\S/C(=N\N=C\CC(=O)OC)NC1=O do in these assays?
JMJD2E inh: 7%; Tau fibril ThT: 7.1µM*; Tau fibril FP: -4%; Tau fluor cs: -8%

Results for Cc1[nH]c2ccccc2c1CN1CCN(c2ccccn2)CC1 ?
JMJD2E inh: -1%; Tau fibril ThT: inconclusive; Tau fibril FP: 9%; Tau fluor cs: inconclusive

How did COc1ccc(C(=O)NNC(=O)CCn2nnc(-c3ccc(C)cc3)n2)cc1OC do in these assays?
JMJD2E inh: 4%; Tau fibril ThT: -3%; Tau fibril FP: 0%; Tau fluor cs: -3%; ALDH1A1 inh: inconclusive

Results for O=C1C(O)=C(O)C(=O)C(O)=C1O ?
JMJD2E inh: 13µM*; HPGD inh: -17%; Tau fibril ThT: 13µM*; Tau fibril FP: inconclusive; Tau fluor cs: -22%; ALDH1A1 inh: inconclusive

What do the screens show for `Fc1cccc(CN2CCN(c3nc4nonc4nc3NC3CC3)CC2)c1`?
JMJD2E inh: -43%; Tau fibril ThT: 5%; Tau fibril FP: 16%; Tau fluor cs: 2%; ALDH1A1 inh: inconclusive

What do the screens show for `CC(C)(SCc1ccccc1)[C@H](N)C(=O)O`?
HPGD inh: 2%; ALDH1A1 inh: 1%[13.5 µM]
